Several values for one entry are separate records, joined by “and”; a condition that tells them apart may be missing. Equal entries are not always repeated. Activity calls are given as the source filed them. Unless noted, the call rests on the fitted dose curve; in most records, active means well fitted curve in the direction sought with a large enough effect in the repeat runs; inconclusive means weak or mixed curves; inactive means no such curve, though single readings can be large; an effect the other way counts as inactive or inconclusive.

A short description of assay [1]: qHTS assay for small molecule agonists of the p53 signaling pathway - cell viability (AID 651633; calls by dose curve; further: nearly all actives have a fitted effect of over 30% in size; further: potency means the concentration at half of the fitted maximal effect). The gist of the method:
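p53RE-bla cells were treated with compound for 16 hours at 37 C. Cytotoxicity was then measured as CellTiter-Glo luminescence after 30 min at room temperature.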

The nature of assay [2]: qHTS assay to test for compound auto fluorescence at 535 nm (green) in HepG2 cells (AID 720675).
Assay [3] is described as follows: qHTS assay to test for compound auto fluorescence at 590 nm (red) in HEK293 cells (AID 720679). The gist of the method: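 Each well held 2,000 HEK293 cells in medium containing 10% dialyzed FBS. Following 4-5 hr attachment at 37C, 23 nL test compound or DMSO was added; plates sat overnight, and red fluorescence (540/590nm) was recorded.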
Assay [4] is described as follows: qHTS assay to test for compound auto fluorescence at 535 nm (green) in HepG2 cell free culture (AID 720686).
Assay [5] deals with Glucocorticoid receptor (Homo sapiens) (UniProt P04150). Kind of assay: qHTS assay to identify small molecule agonists of the glucocorticoid receptor (GR) signaling pathway (AID 720691; active means well fitted activation curve with a large enough effect in the signal ratio in the repeat runs, not every such curve was filed as active; inconclusive means weak or mixed curves, or effect the other way; inactive means no such curve, though single readings can be large or run the other way; the % refers to the signal ratio). The gist of the method: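 Fluorescence intensity from LiveBLAzer B/G FRET substrate (2 h, room temperature) reports beta-lactamase expression driven by the glucocorticoid response element in GR-bla HeLa cells after 18 h compound exposure at 37 C.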
Glucocorticoid receptor (Homo sapiens), sequence (P04150 whole entry, looked up): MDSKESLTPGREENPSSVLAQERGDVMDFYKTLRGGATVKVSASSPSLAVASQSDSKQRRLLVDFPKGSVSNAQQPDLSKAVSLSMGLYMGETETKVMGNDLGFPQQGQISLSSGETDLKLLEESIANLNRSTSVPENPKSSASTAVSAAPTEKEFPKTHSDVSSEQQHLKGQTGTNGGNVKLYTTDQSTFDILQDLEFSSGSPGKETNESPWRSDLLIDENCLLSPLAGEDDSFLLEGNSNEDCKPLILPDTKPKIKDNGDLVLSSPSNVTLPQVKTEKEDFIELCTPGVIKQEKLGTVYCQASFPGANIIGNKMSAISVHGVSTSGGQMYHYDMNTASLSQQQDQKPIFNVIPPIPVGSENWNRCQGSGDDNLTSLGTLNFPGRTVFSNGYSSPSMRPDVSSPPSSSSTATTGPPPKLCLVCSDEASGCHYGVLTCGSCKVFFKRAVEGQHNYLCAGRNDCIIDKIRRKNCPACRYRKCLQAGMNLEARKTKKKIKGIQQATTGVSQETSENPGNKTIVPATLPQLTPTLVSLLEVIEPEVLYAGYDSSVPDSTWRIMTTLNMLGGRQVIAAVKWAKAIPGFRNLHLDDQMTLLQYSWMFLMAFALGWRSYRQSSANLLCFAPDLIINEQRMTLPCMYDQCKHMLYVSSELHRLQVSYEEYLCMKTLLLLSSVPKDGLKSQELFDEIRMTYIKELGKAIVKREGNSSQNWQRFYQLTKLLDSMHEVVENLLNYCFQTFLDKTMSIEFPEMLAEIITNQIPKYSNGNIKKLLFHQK

The nature of assay [6]: qHTS assay for identifying genotoxic compounds that show differential cytotoxicity against isogenic chicken DT40 cell lines with known DNA damage response pathways - wild type cell line (AID 743012). Further: nearly all actives have a fitted effect of over 60% in size. Further: potency means the concentration at half of the fitted maximal effect. The gist of the method: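 Wild type DT40, 300 cells/well, ~0.5 h settle at 37 C/5% CO2; compounds in DMSO added by pintool; 40 h at 37 C/5% CO2; CellTiter-Glo, 30 min RT; luminescence.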

The nature of assay [7]: qHTS assay for identifying genotoxic compounds that show differential cytotoxicity against isogenic chicken DT40 cell lines with known DNA damage response pathways - Rev3 mutant cell line (AID 743014). Further: nearly all actives have a fitted effect of over 55% in size. Further: potency means the concentration at half of the fitted maximal effect.
Assay [8] can be described thus: qHTS assay for identifying genotoxic compounds that show differential cytotoxicity against isogenic chicken DT40 cell lines with known DNA damage response pathways - Rad54/Ku70 mutant cell line (AID 743015). Further: nearly all actives have a fitted effect of over 60% in size. Further: potency means the concentration at half of the fitted maximal effect.
The nature of assay [9]: qHTS assay to identify small molecule antagonists of the thyroid receptor (TR) signaling pathway (AID 743065). Further: nearly all actives have a fitted effect of over 55% in size. Further: potency means the concentration at half of the fitted maximal effect. The gist of the method: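 GH3.TRE-Luc rat pituitary cells (two TREs driving luciferase) were dosed with compound, then stimulated with 1 nM T3 (final) for 23.5 h at 37 C. ONE-Glo luminescence was the read-out, with CellTiter-Fluor fluorescence as the cytotoxicity counter-screen.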

Assay [10] has as its system thyroid hormone receptor (rat, GH3 cells). The assay can be described thus: qHTS assay to identify small molecule agonists of the thyroid receptor (TR) signaling pathway (AID 743066; calls by dose curve).
Assay [11] can be described thus: qHTS assay to identify small molecule antagonists of the estrogen receptor alpha (ER-alpha) signaling pathway using the BG1 cell line - cell viability counter screen (AID 743081).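 Further: compound given together with 17beta-estradiol as the ER stimulus; nearly all actives have a fitted effect of over 45% in size.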 Further: potency means the concentration at half of the fitted maximal effect.
Assay [12] is described as follows: qHTS assay to identify small molecule that activate the aryl hydrocarbon receptor (AhR) signaling pathway - cell viability counter screen (AID 743086).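 Further: HepG2 liver cells carrying the AhR DRE luciferase reporter; series mostly up to about 70 µM; nearly all actives have a fitted effect of over 45% in size.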 The gist of the method: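 HepG2-AhR-luc (HG2L7.5c1) cells, 4000/well, treated 24 h at 37 C with compound; viability measured as CellTiter-Fluor fluorescence after 30 min in the same wells as the luciferase read.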

Assay [13] in a line: qHTS assay to identify small molecule antagonists of the androgen receptor (AR) signaling pathway - cell viability counter screen (AID 743033; further: nearly all actives have a fitted effect of over 45% in size; further: potency means the concentration at half of the fitted maximal effect).
Assay [14] can be described thus: qHTS assay to identify small molecule antagonists of the androgen receptor (AR) signaling pathway using the MDA cell line - cell viability counter screen (AID 743041; further: nearly all actives have a fitted effect of over 45% in size; further: potency means the concentration at half of the fitted maximal effect). The gist of the method: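 MDA-kb2 AR-luc cells (MMTV-luciferase, AR/GR responsive) treated with compounds plus R1881 agonist for 16 h at 37C. CellTiter-Fluor added at 15.5 h; fluorescence read after 30 min in the same wells.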

Assay [15] in a line: qHTS assay to identify small molecule antagonists of the estrogen receptor alpha (ER-alpha) signaling pathway - cell viability counter screen (AID 743074; calls by dose curve; further: potency means the concentration at half of the fitted maximal effect).
Assay [16] deals with Estrogen receptor (Homo sapiens) (UniProt P03372). Kind of assay: qHTS assay to identify small molecule agonists of the estrogen receptor alpha (ER-alpha) signaling pathway (AID 743075; calls by dose curve;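 further: HEK293 GripTite cells with ER-alpha and UAS-driven beta-lactamase reporter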; further: potency means the concentration at half of the fitted maximal effect).
Estrogen receptor (Homo sapiens), sequence (P03372 whole entry, looked up): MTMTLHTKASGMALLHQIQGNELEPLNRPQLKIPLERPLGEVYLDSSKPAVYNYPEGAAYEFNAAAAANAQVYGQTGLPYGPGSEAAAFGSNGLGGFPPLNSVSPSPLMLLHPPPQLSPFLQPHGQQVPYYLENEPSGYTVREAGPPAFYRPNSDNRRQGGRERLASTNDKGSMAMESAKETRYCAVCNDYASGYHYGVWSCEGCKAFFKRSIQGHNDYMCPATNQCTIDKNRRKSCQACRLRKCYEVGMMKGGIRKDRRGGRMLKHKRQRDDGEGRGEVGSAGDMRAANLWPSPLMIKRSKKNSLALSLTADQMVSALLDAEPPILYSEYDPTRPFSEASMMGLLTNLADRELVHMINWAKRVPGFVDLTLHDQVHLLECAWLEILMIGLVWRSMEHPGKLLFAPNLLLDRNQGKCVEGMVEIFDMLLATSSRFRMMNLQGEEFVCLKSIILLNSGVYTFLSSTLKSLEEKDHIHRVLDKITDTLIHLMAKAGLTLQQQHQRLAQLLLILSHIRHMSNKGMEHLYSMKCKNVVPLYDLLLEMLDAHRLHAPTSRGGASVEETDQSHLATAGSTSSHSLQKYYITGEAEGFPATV
Assay [17] deals with Nuclear receptor subfamily 1 group I member 2 (Homo sapiens) (UniProt O75469). The assay can be described thus: CYP3A4 induction through human pregnane X receptor (PXR) by small molecules, qHTS assay (AID 1346984). Further: nearly all actives have a fitted effect of over 40% in size. The gist of the method:
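Luminescence readout: luciferase signal after One-Glo (30 min, room temperature), following 3 h at 37C with 3uM final Luciferin-IPA P450 substrate. Cells were DPX-2 (HepG2, PXR/CYP3A4-luc co-transfected) dosed for 24 h.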

For assay [18], the target named is Estrogen receptor (Homo sapiens) (UniProt P03372). The assay can be described thus: qHTS assay to identify small molecule agonists of the estrogen receptor alpha (ER-alpha) signaling pathway using the BG1 cell line (AID 743079). Further: nearly all actives have a fitted effect of over 20% in size.
Assay [19] is described as follows: qHTS assay to identify small molecule antagonists of the estrogen receptor alpha (ER-alpha) signaling pathway using the BG1 cell line (AID 743080; calls by dose curve; further: series mostly up to about 70 µM; nearly all actives have a fitted effect of over 25% in size). The gist of the method: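 Antagonist mode: compounds in DMSO were pinned onto BG1-Luc-4E2 cells alongside 17beta-estradiol agonist, incubated 21.5 h, and ERE-driven luciferase measured with ONE-Glo. Cytotoxicity was multiplexed using CellTiter-Fluor fluorescence.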

In assay [20] the target is Peroxisome proliferator-activated receptor gamma (Homo sapiens) (UniProt P37231). Kind of assay: qHTS assay to identify small molecule agonists of the peroxisome proliferator-activated receptor gamma (PPARg) signaling pathway (AID 743094; active means well fitted activation curve with a large enough effect in the signal ratio in the repeat runs, not every such curve was filed as active; inconclusive means weak or mixed curves, or effect the other way; inactive means no such curve, though single readings can be large or run the other way; the % refers to the signal ratio). The gist of the method:
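Beta-lactamase FRET fluorescence was the read-out after a 1 h room-temperature substrate step, following 17 h compound treatment at 37C of HEK293H cells expressing a UAS-driven bla reporter responsive to PPARg.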

Peroxisome proliferator-activated receptor gamma (Homo sapiens), sequence (P37231 whole entry, looked up): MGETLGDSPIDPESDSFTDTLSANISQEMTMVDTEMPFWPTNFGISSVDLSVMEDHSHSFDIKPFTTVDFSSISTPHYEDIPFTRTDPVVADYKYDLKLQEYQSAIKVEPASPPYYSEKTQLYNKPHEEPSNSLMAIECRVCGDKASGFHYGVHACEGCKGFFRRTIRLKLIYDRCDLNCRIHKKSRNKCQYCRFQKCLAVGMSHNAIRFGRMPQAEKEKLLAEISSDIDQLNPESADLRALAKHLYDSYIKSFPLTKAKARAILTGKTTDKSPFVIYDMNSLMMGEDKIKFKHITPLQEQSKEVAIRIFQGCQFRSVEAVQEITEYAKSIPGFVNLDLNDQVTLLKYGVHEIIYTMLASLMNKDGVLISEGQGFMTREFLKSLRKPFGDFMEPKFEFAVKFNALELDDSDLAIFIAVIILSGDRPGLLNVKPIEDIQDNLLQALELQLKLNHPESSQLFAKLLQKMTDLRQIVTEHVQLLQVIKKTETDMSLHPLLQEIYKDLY

Turning to `CC(=O)O[C@H]1C[C@H](O[C@H]2[C@@H](O)C[C@H](O[C@H]3[C@@H](O)C[C@H](O[C@H]4CC[C@@]5(C)[C@H](CC[C@@H]6[C@@H]5C[C@@H](O)[C@]5(C)[C@@H](C7=CC(=O)OC7)CC[C@]65O)C4)O[C@@H]3C)O[C@@H]2C)O[C@H](C)[C@H]1O[C@@H]1O[C@H](CO)[C@@H](O)[C@H](O)[C@H]1O`, the Potency in assay [1] is 0.133 µM (active); in [6], 0.75 µM (active); in [7], 0.75 µM (active); in [8], 0.668 µM (active). Further, the Potency result in assay [2], in assay [4], in assay [5], in [9], in [10] and in assay [11] was “inactive” in each case. Moreover, the Potency result in [12] was “inactive”. Besides, the result in assay [3] was inactive.

Take `Oc1cccc[c]1[Hg][Cl]`: the Potency entry in [2] and in assay [17] was “inactive” in each case. Further, the molecule was called inactive in assay [3]. Further, the Potency was 0.473 µM (active) in assay [6]; 0.75 µM (active) in assay [7]; 0.473 µM (active) in assay [8]; 10.7 µM (active) in assay [13]; 7.5 µM (active) in assay [14]; 473 nM (active) in assay [9]. For the same molecule, the Potency in assay [15] is 21.3 µM (active); in assay [16], 6.01 µM [inconclusive] (active); in assay [11], 23.7 µM (active).

`CC(C)[C@@]1(NC(=O)[C@@H]2C[C@@H]3c4cccc5[nH]cc(c45)C[C@H]3N(C)C2)O[C@@]2(O)[C@@H]3CCCN3C(=O)[C@H](Cc3ccccc3)N2C1=O`: the Potency result in assay [1], in assay [2], in assay [13], in assay [14], in [10] and in assay [15] was “inactive” each time. For the same molecule, the Potency entry in assay [16], in assay [18], in assay [19] and in assay [11] was “inactive” each time. Further, the outcome in assay [3] was inactive. Moreover, the Potency was 29.8 µM (active) in assay [6]; 23.7 µM (active) and 26.6 µM (active) in assay [9].

Turning to `C=C[C@H]1CN2CC[C@H]1C[C@@H]2[C@@H](O)c1ccnc2ccccc12`, the Potency result in assay [2], in assay [4], in assay [5], in [14], in [9] and in assay [10] was “inactive” throughout. In addition, the Potency entry in assay [15], in [11], in assay [20] and in assay [17] was “inactive” throughout. Besides, the outcome in assay [3] was inactive.

For `CNC1(c2ccccc2Cl)CCCCC1=O` (stereo not given), the Potency entry in assay [1], in [2], in [4], in [5], in [6] and in assay [7] was “inactive” each time. The Potency entry in assay [8], in [13], in assay [9], in assay [10], in assay [15] and in [16] was “inactive” throughout. In addition, the Potency entry in assay [18], in [19], in assay [11] and in [20] was “inactive” each time. Moreover, the outcome in assay [3] was inactive.

On to `CC(=O)O[C@H]1C[C@H](O[C@H]2[C@@H](O)C[C@H](O[C@H]3[C@@H](O)C[C@H](OC4CC[C@@]5(C)[C@H](CC[C@@H]6[C@@H]5CC[C@]5(C)[C@@H](C7=CC(=O)OC7)CC[C@]65O)C4)O[C@@H]3C)O[C@@H]2C)O[C@H](C)[C@H]1O[C@@H]1O[C@H](CO)[C@@H](O)[C@H](O)[C@H]1O` (stereo not given in full), for which the Potency is 0.0473 µM (active) in [1]; 0.473 µM (active) in assay [6]; 0.473 µM (active) in assay [7]; 0.596 µM (active) in assay [8]; 0.107 µM (active) in assay [13]; 0.0674 µM (active) in assay [15]. In addition, the Potency result in assay [2], in assay [4], in [5], in assay [9], in assay [10] and in assay [16] was “inactive” throughout. In addition, the Potency result in assay [11], in assay [12] and in [17] was “inactive” each time. Moreover, the result in [3] was inactive.

Consider `CN1[C@@H]2CC[C@H]1CC(OC1c3ccccc3CCc3ccccc31)C2` (stereo not given in full), for which the Potency result in [1], in assay [2], in assay [5], in [13], in assay [14] and in [10] was “inactive” in each case. Also, the Potency result in [15], in [16], in [18], in assay [19], in [11] and in [12] was “inactive” in each case. Further, the Potency result in assay [20] and in [17] was “inactive” each time. In assay [3], the call was inactive. In addition, the Potency in assay [6] is 7.17 µM (active); in [7], 10.1 µM (active); in assay [8] it was 11.4 µM (active); in assay [9] it was 5070 nM (active).

(Values after PubChem BioAssay (Tox21).)
